Hits are enriched below; roughly 3.5% of the tested compounds scored in any of these assays.
M1 antag: antagonists of human M1 muscarinic receptor. CHO-K1 hM1, Fluo-8 calcium fluorescence, ACh EC80 antagonist. 360,000 tested, 1.3% active. AID 588852. inhibition, % at 3 µM;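 active = percent inhibition above its own plate's cutoff, namely the mean of that plate's compound wells plus 3 SD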;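 also: peak over basal fluorescence ratio during 140 s after agonist addition; 0% = ACh EC80 plus DMSO and 100% = DMSO alone without agonist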
CHRM1 PAM: human CHRM1 positive allosteric modulation. P11229. CHO-K1 hM1, Fluo-8 calcium fluorescence, ACh EC20; 0% = ACh EC20, 100% = maximal ACh. activation, % at 3 µM. 360,000 tested, 0.088% active. AID 588819; in the data active = activation above about 19%, passing the limit was not always enough
Myeloid diff MLP: compounds promoting myeloid differentiation; AID 624256; calls only at 10 µM; ER-HoxA9 myeloid progenitors, lysozyme-GFP differentiation, flow cytometry; 360,000 tested, 1% active;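 active = normalized GFP-positive differentiation at or above the plate's own cutoff, the solvent-only control mean plus 3 SD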;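 also: cells exposed to compound for four days before flow analysis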
ATG4B inhibitor: blocks human ATG4B protease cleavage of LC3 substrate | Q9Y4P1 | inhibition, % at 8.33 µM | ATG4B cleavage of LC3-PLA2, NBD-HPC fluorescence, 1 h | 340,000 tested, 0.51% active; in the data active = inhibition above about 40%
Target sequence (Q9Y4P1 whole entry, looked up): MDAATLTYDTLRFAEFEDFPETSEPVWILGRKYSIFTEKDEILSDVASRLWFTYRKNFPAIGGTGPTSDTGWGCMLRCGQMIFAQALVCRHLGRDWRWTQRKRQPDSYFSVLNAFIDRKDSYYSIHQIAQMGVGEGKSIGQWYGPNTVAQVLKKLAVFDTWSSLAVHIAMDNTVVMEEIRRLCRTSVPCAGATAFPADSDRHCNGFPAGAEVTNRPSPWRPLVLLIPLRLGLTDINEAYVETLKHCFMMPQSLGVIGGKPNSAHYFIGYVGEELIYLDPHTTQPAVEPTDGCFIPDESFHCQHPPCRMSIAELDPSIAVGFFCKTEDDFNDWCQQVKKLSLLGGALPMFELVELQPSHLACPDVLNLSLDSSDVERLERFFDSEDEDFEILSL
SKN-1 block: C. elegans SKN-1 inhibition; 360,000 tested, 0.49% active; inhibition, % at 21.8 µM; C. elegans VP596 Pgst-4::GFP/RFP ratio, acrylamide-induced, 24 h; AID 624304;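 active = interference check ratio from 0.5 to 1.5 plus GFP to RFP signal ratio inhibition reaching or exceeding a fixed threshold, cut at about 30% in these data, passing the limit was not always enough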
M1 ag: activates human CHRM1 receptor; AID 588814; activation, % at 3 µM; 360,000 tested, 0.33% active; CHO-K1 hM1, Fluo-8 calcium fluorescence, agonist mode; 0% DMSO, 100% acetylcholine EC100; P11229;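 active = activation above the run's mean compound activation plus 3 SD, cut at about 16% in these data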;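 also: peak over basal fluorescence ratio within a 140 s kinetic read after compound addition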
* marks the source's active call; other numbers are inactive results.

What do the screens show for `CS(=O)(=O)N1CCN(c2nc3ccc(Cl)cc3s2)CC1`?
M1 antag: -4; CHRM1 PAM: 13; Myeloid diff MLP: inactive; ATG4B inhibitor: 1; SKN-1 block: -1; M1 ag: 2

How did Cc1noc(C)c1Cn1c(C)c(C(=O)NCc2ccc3c(c2)OCCO3)sc1=O do in these assays?
M1 antag: -7; CHRM1 PAM: 5; Myeloid diff MLP: inactive; SKN-1 block: 0; M1 ag: -4

Results for CCCCNc1c(-c2ccc(OC)c(Sc3ccc(OC)cc3)c2)nc2ccccn12 ?
M1 antag: 50*; CHRM1 PAM: -20; Myeloid diff MLP: inactive; ATG4B inhibitor: 11; SKN-1 block: 11; M1 ag: -4

Results for CCOc1ccc(NS(=O)(=O)c2ccc(OCC)c3ncccc23)cc1 ?
M1 antag: -4; CHRM1 PAM: 4; Myeloid diff MLP: active; ATG4B inhibitor: -11; SKN-1 block: 4; M1 ag: 8

Results for O=Nc1c(O)n(Cc2cccc(Cl)c2)c2ccccc12 ?
M1 antag: -17; CHRM1 PAM: 26*; Myeloid diff MLP: inactive; ATG4B inhibitor: -11; SKN-1 block: 21; M1 ag: 20*

Results for COc1ccc(CC(=O)NCC(=O)N/N=C/c2ccc(C)o2)cc1 ?
M1 antag: -6; CHRM1 PAM: 2; Myeloid diff MLP: inactive; ATG4B inhibitor: -3; SKN-1 block: -1; M1 ag: -7

What do the screens show for `Cc1c(CCC(=O)O)c(=O)oc2cc3occ(-c4ccc(Br)cc4)c3cc12`?
M1 antag: -9; CHRM1 PAM: 13; Myeloid diff MLP: active; ATG4B inhibitor: 8; SKN-1 block: -5; M1 ag: 2

Results for CCOC(=O)C1=CNS(=O)(=O)NC1c1ccc(C#N)cc1 (stereo not given) ?
M1 antag: -16; CHRM1 PAM: 12; Myeloid diff MLP: inactive; ATG4B inhibitor: 2; SKN-1 block: -11; M1 ag: 0

Results for Cc1ccc(O)c(NC(=O)c2ccc3c(c2)C(=O)N(Cc2cccnc2)C3=O)c1 ?
M1 antag: 30; CHRM1 PAM: 1; Myeloid diff MLP: active; ATG4B inhibitor: -4; SKN-1 block: -3; M1 ag: 8

What do the screens show for `O=C(NCCc1c[nH]c2ccccc12)OCCSS(=O)(=O)O`?
M1 antag: -3; CHRM1 PAM: 11; Myeloid diff MLP: inactive; ATG4B inhibitor: -3; SKN-1 block: -10; M1 ag: 1

Results for CCC(OC(=O)c1nsc(Cl)c1Cl)C(=O)NCC1CCCO1 (stereo not given) ?
M1 antag: -8; CHRM1 PAM: 6; Myeloid diff MLP: inactive; ATG4B inhibitor: 4; SKN-1 block: 3; M1 ag: -4

What do the screens show for `CCCCCCc1nc2nc(Cl)c(Cl)nc2[nH]1`?
M1 antag: -6; CHRM1 PAM: -4; Myeloid diff MLP: inactive; SKN-1 block: 3; M1 ag: 0

Results for CC[n+]1c(/C=C/C=C/N(C(C)=O)c2ccccc2)sc2ccccc21 ?
M1 antag: 23; CHRM1 PAM: -12; Myeloid diff MLP: active; ATG4B inhibitor: -69; SKN-1 block: 72; M1 ag: 12

How did CC1(C)Cc2c(sc(NC(=O)c3ccc(C(=O)c4ccccc4)cc3)c2C(N)=O)C(C)(C)N1 do in these assays?
M1 antag: 6; CHRM1 PAM: -3; Myeloid diff MLP: active; ATG4B inhibitor: 6; SKN-1 block: 1; M1 ag: -2

How did O=C(NCCCCCCNC(=O)c1ccccc1O)c1ccccc1O do in these assays?
M1 antag: 32*; CHRM1 PAM: -23; Myeloid diff MLP: inactive; ATG4B inhibitor: 8; SKN-1 block: 6; M1 ag: -1

How did CC(=O)NC(CCCNC(=S)NC1CCCCC1)C(=O)O (stereo not given) do in these assays?
M1 antag: 6; CHRM1 PAM: -7; Myeloid diff MLP: inactive; ATG4B inhibitor: -5; SKN-1 block: 10; M1 ag: -2

What do the screens show for `CC1=C(C(=O)N(C)C)CC(CC(=O)NCCCCc2ccccc2)C(=O)N1Cc1ccccc1` (stereo not given)?
M1 antag: -15; CHRM1 PAM: -1; Myeloid diff MLP: inactive; SKN-1 block: 4; M1 ag: 35*

What do the screens show for `COc1ccc(-c2cc(C(=O)N3CCN(c4ccccc4O)CC3)c3ccccc3n2)cc1OC`?
M1 antag: 46*; CHRM1 PAM: -12; Myeloid diff MLP: inactive; ATG4B inhibitor: -15; SKN-1 block: 0; M1 ag: -2

What do the screens show for `Cc1ccc(NC(=O)CSc2nc(N)cc(=O)[nH]2)cc1S(=O)(=O)N1CCCCCC1`?
M1 antag: -4; CHRM1 PAM: 12; Myeloid diff MLP: inactive; ATG4B inhibitor: -6; SKN-1 block: 53*; M1 ag: -4

Results for COC(=O)c1ccc(Oc2c(F)c(F)nc(N3CCOCC3)c2F)cc1 ?
M1 antag: -1; CHRM1 PAM: -10; Myeloid diff MLP: inactive; ATG4B inhibitor: 5; SKN-1 block: -3; M1 ag: -8

What do the screens show for `Cc1c(OCC(=O)NCc2cccnc2)ccc2c3c(c(=O)oc12)CCCC3`?
M1 antag: 3; CHRM1 PAM: -4; Myeloid diff MLP: inactive; ATG4B inhibitor: 0; SKN-1 block: 1; M1 ag: -2

Results for Cn1c(CCN2CCN(c3ccccn3)CC2)nc2cc(NC(=O)COc3ccccc3)ccc21 ?
M1 antag: 58*; CHRM1 PAM: -24; Myeloid diff MLP: inactive; ATG4B inhibitor: -14; SKN-1 block: 7; M1 ag: 0

Results for O=C(Cc1ccc(Cl)cc1)NCC(=O)N1CCCCCC1 ?
M1 antag: -5; CHRM1 PAM: 5; Myeloid diff MLP: inactive; ATG4B inhibitor: 5; SKN-1 block: 4; M1 ag: -4

How did O=C(c1[nH]c(C(F)(F)F)nc1-c1ccccc1)N1CCN(c2ccccc2)CC1 do in these assays?
M1 antag: -20; CHRM1 PAM: 0; Myeloid diff MLP: inconclusive; SKN-1 block: -10; M1 ag: 2

What do the screens show for `Cc1ccc(C)c(NC(=O)Cc2coc3cc4c(cc23)CCC4)c1`?
M1 antag: 8; CHRM1 PAM: 28*; Myeloid diff MLP: inactive; ATG4B inhibitor: -3; SKN-1 block: -7; M1 ag: -3

Results for CC1(C)CC(=O)C(C=Nc2ccc(O)c(N=CC3=C(O)CC(C)(C)CC3=O)c2)=C(O)C1 ?
M1 antag: -5; CHRM1 PAM: 9; Myeloid diff MLP: inactive; ATG4B inhibitor: -7; SKN-1 block: -6; M1 ag: -5

How did O=C(/C=C\c1ccco1)Nc1nc(-c2ccc3ccccc3c2)cs1 do in these assays?
M1 antag: 16; CHRM1 PAM: -15; Myeloid diff MLP: inactive; ATG4B inhibitor: 27; SKN-1 block: 39*; M1 ag: -9
